Source: the supplement of paper PMC8728848
Only a selection was taken, and the strongest signals are over-represented in it overall.

Experiments:
Experiment in all cases: glycan array binding signal (z-score within array); higher = stronger binding
Details in all cases: glycan notation: IUPAC condensed, linker removed
[1] = biological target: Fuc(a1-2)Gal(b1-3)GlcNAc6S
Summary of the method: (§1)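 Columns mapping to the same glycan were averaged after glycan names were converted to IUPAC-condensed notation. The data come from 3228 arrays in the Consortium for Functional Glycomics database, limited to those with an available protein sequence. Binding is reported as a within-array Z-score averaged across arrays of one protein sequence and across linkers.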

[2] = biological target: Fuc(a1-2)Gal(b1-4)GlcNAc(b1-3)Gal(b1-4)GlcNAc(b1-2)Man(a1-3)[Fuc(a1-2)Gal(b1-4)GlcNAc(b1-3)Gal(b1-4)GlcNAc(b1-2)Man(a1-6)]Man(b1-4)GlcNAc(b1-4)GlcNAc
Summary of the method: as §1

[3] = biological target: Fuc(a1-2)Gal(b1-4)[Fuc(a1-3)]GlcNAc(b1-2)[Fuc(a1-2)Gal(b1-4)[Fuc(a1-3)]GlcNAc(b1-4)]Man(a1-3)[Fuc(a1-2)Gal(b1-4)[Fuc(a1-3)]GlcNAc(b1-2)Man(a1-6)]Man(b1-4)GlcNAc(b1-4)GlcNAc
Summary of the method: as §1

[4] = biological target: Fuc(a1-2)[Gal(a1-3)]Gal(b1-3)GlcNAc
Summary of the method: as §1

[5] = biological target: Fuc(a1-2)[Gal(a1-3)]Gal(b1-4)GlcNAc(b1-2)Man
Summary of the method: as §1

[6] = biological target: Fuc(a1-2)[Gal(a1-3)]Gal(b1-4)GlcNAc(b1-6)GalNAc
Summary of the method: as §1

[7] = biological target: Fuc(a1-2)[GalNAc(a1-3)]Gal(b1-4)GlcNAc(b1-2)Man(a1-3)[Fuc(a1-2)[GalNAc(a1-3)]Gal(b1-4)GlcNAc(b1-2)Man(a1-6)]Man(b1-4)GlcNAc(b1-4)GlcNAc
Summary of the method: as §1

[8] = biological target: Fuc(a1-2)[GalNAc(a1-3)]Gal(b1-4)GlcNAc(b1-6)GalNAc
Summary of the method: as §1

Gal(a1-3)Gal(b1-3)GlcNAc = biological target: Gal(a1-3)Gal(b1-3)GlcNAc
Summary of the method: as §1

[9] = biological target: Gal(a1-3)Gal(b1-3)GlcNAc(b1-2)Man(a1-3)[Gal(a1-3)Gal(b1-3)GlcNAc(b1-2)Man(a1-6)]Man(b1-4)GlcNAc(b1-4)GlcNAc
Summary of the method: as §1

[10] = biological target: Gal(a1-4)Gal(b1-4)GlcNAc(b1-3)Gal(b1-4)Glc
Summary of the method: as §1

Gal(b1-3)Gal(b1-4)GlcNAc = biological target: Gal(b1-3)Gal(b1-4)GlcNAc
Summary of the method: as §1

[11] = biological target: Gal(b1-3)GlcNAc(a1-6)Gal(b1-4)GlcNAc
Summary of the method: as §1

Gal(b1-3)GlcNAc6S = biological target: Gal(b1-3)GlcNAc6S
Summary of the method: as §1

[12] = biological target: Gal(b1-3)[Neu5Ac(a2-6)]GlcNAc(b1-4)Gal(b1-4)Glc
Summary of the method: as §1

[13] = biological target: Gal(b1-4)GlcNAc(b1-2)[Gal(b1-4)GlcNAc(b1-6)]Man(a1-6)[Gal(b1-4)GlcNAc(b1-2)Man(a1-3)]Man(b1-4)GlcNAc(b1-4)GlcNAc
Summary of the method: as §1

Gal(b1-4)GlcNAc6P = biological target: Gal(b1-4)GlcNAc6P
Summary of the method: as §1

[14] = biological target: Gal3S(b1-3)[Fuc(a1-4)]GlcNAc
Summary of the method: as §1

Gal6S(b1-4)Glc = biological target: Gal6S(b1-4)Glc
Summary of the method: as §1

[15] = biological target: GalNAc(b1-3)Gal(a1-4)Gal(b1-4)GlcNAc(b1-3)Gal(b1-4)Glc
Summary of the method: as §1

GalNAc(b1-3)GalNAc = biological target: GalNAc(b1-3)GalNAc
Summary of the method: as §1

GalNAc(b1-3)GlcNAc = biological target: GalNAc(b1-3)GlcNAc
Summary of the method: as §1

[16] = biological target: Man(a1-2)Man(a1-3)[Man(a1-2)Man(a1-6)]Man(a1-6)[Man(a1-2)Man(a1-2)Man(a1-3)]Man(b1-4)GlcNAc(b1-4)GlcNAc
Summary of the method: as §1

[17] = biological target: Man(a1-3)[Man(a1-6)]Man(a1-6)[Man(a1-2)Man(a1-3)]Man(b1-4)GlcNAc(b1-4)GlcNAc
Summary of the method: as §1

B1: SialidaseA (Arthrobacter ureafaciens) (protein)
chain: MRSNSTSAPSLVRRAATGVLTCAVSIGLLAGLGLPAQAAPTPPNSPTLPPGSFSETNLAADRTAANFFYRIPALTYLGNDVVLAAWDGRPGSAADAPNPNSIVQRRSTDGGKTWGPVQVIAAGHVADASGPRYGYSDPSYIYDAEANKVFAFFVYSKDQGFGGSQFGNDDADRNVISSAVIESSDAGVTWSQPRLITSVTKPGTSKTNPAAGDVRSNFASSGEGIQLKYGPHKGRLIQQYAGDVRQADGSNKIQAYSVYSDDHGVTWHKGANVGDRMDENKTVELSDGRVLLNSRDNANRGYRKVAVSTDGGATYGPVSQDTELPDPANNGAIARMFPNAAQGSADAKKLIFTNANSKTGRENVSARVSCDDGETWPGVRTIRSGFSAYSTVTRLADGKFGVLYEGNYTDNMPFATFDDAWLNYVCAPLAVPAVNIAPSATQEVPVTVTNQEATTLSGATATVYTPSGWSATTVPVPDVAPGASVTVTVALTAPADASGPRSLNAAFTTADGRVSQFTFTATTPVAPQVGLTITGSAPARDVAANPYQAGDVLGYTLNVKSTANVAANSVPLTGTFDSGFLPPAAPNCRYNNLAAGASYNCTTAKHTITAADMERGYFVPEATFSITSTTTPSLTKTVQFTGAAVALRDGLISADISGARTDVGRDLATRPYAAGELVPYAFTVKNTSPFVEQVVPTAGNFSPFLPAGAGNCRYLSLPAGQSYECATPRHAVTAEEVEQGFFVPDTTWEVSAAGQSTRTYRINGGEVDLLVRDAALSATVVAEWKDADGDRFASAGDPVTFTYTVGNAGNVALTGLEAPDAGISLPFLAPGDTATATREHVLTAADVAGGSLAASAFEATARNGSKEVTATAEGQPLELKVQPAQPSKEPELTVQDLEDQTPPFDLGTAFKYRTGQKVSLAGLEYGQWYYVYLNKTGYRLGWMFPTTGDTVEFILPPEVRNGRDDVVVLDKDGRRVSFDRLQVTPKGEKI
**Q.** How did the “glycan array binding signal (z-score)” value [1] turn out when B1 was run?
**A.** -0.849

**Q.** And the “glycan array binding signal (z-score)” value [2]?
**A.** 1.3

**Q.** What about the “glycan array binding signal (z-score)” value [3] of the same binder?
**A.** 0.318

**Q.** And the “glycan array binding signal (z-score)” value [4]?
**A.** -0.478

**Q.** And the “glycan array binding signal (z-score)” value [5]?
**A.** -0.252

**Q.** What about the “glycan array binding signal (z-score)” value [6] of the same binder?
**A.** -0.849

**Q.** And the “glycan array binding signal (z-score)” value [7]?
**A.** -0.021

**Q.** And the “glycan array binding signal (z-score)” value [8]?
**A.** -0.733

**Q.** And the “glycan array binding signal (z-score)” value (Gal(a1-3)Gal(b1-3)GlcNAc)?
**A.** -0.563

**Q.** What about the “glycan array binding signal (z-score)” value [9] of the same binder?
**A.** 0.062

**Q.** What about the “glycan array binding signal (z-score)” value [10] of the same binder?
**A.** -0.51

**Q.** And the “glycan array binding signal (z-score)” value (Gal(b1-3)Gal(b1-4)GlcNAc)?
**A.** -0.643

**Q.** What about the “glycan array binding signal (z-score)” value [11] of the same binder?
**A.** -0.544

**Q.** What about the “glycan array binding signal (z-score)” value (Gal(b1-3)GlcNAc6S) of the same binder?
**A.** -0.625

**Q.** What about the “glycan array binding signal (z-score)” value [12] of the same binder?
**A.** 2.48

**Q.** And the “glycan array binding signal (z-score)” value [13]?
**A.** -0.46

**Q.** And the “glycan array binding signal (z-score)” value (Gal(b1-4)GlcNAc6P)?
**A.** -0.685

**Q.** And the “glycan array binding signal (z-score)” value [14]?
**A.** -0.337

**Q.** And the “glycan array binding signal (z-score)” value (Gal6S(b1-4)Glc)?
**A.** -0.719

**Q.** And the “glycan array binding signal (z-score)” value [15]?
**A.** -0.337

**Q.** What about the “glycan array binding signal (z-score)” value (GalNAc(b1-3)GalNAc) of the same binder?
**A.** -0.689

**Q.** What about the “glycan array binding signal (z-score)” value (GalNAc(b1-3)GlcNAc) of the same binder?
**A.** -0.637

**Q.** And the “glycan array binding signal (z-score)” value [16]?
**A.** -0.441

**Q.** What about the “glycan array binding signal (z-score)” value [17] of the same binder?
**A.** -0.172
